Data on 15 molecules can be found in PubChem BioAssay (EPA / NIEHS).

“And” between values parts separate entries of the source, which are not always exact repeats. Equal entries are not always repeated. Inconclusive results are not listed. The source made the active and inactive calls. The calls were made as follows, unless noted: active = hit-call score of the fitted dose curve at least 0.9, where 1 is the maximum; inactive = score below 0.9.

Test [1] deals with Nucleoli Translocation, AR (gene 367) (UniProt P10275). The test is described as follows: UPITT_HCI_U2OS_AR_TIF2_Nucleoli_Antagonist: University of Pittsburgh U2OS Androgen Receptor-Transcriptional Intermediary Factor 2 (AR-TIF2) Antagonism High Content Imaging Assay for Nucleoli Translocation (AID 2283997; active = hit-call score of the fitted dose curve at least 0.9, where 1 is the maximum). The essentials: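 Antagonism is read as loss of nucleolar AR-RFP signal relative to DHT, imaged in U2OS cells also carrying GFP-TIF2. Compounds screened at 20 uM final, 0.2% DMSO; primary actives retested in triplicate.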

Test [2] addresses Ratio of Nucleoli Translocation and Cytoplasm, AR (gene 367) (UniProt P10275). The test is described as follows: UPITT_HCI_U2OS_AR_TIF2_Nucleoli_Cytoplasm_Ratio_Antagonist: University of Pittsburgh U2OS Androgen Receptor-Transcriptional Intermediary Factor 2 (AR-TIF2) Antagonism High Content Imaging Assay for Ratio of Nucleoli Translocation and Cytoplasm (AID 2283999; active = hit-call score of the fitted dose curve at least 0.9, where 1 is the maximum;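 also: antagonists lower the DHT-driven ratio of nucleolar to cytoplasmic red signal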). The essentials: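 This antagonist-mode endpoint tracks AR-RFP localisation, the nucleolus-to-cytoplasm intensity ratio, in TIF2-GFP-coexpressing U2OS cells. DMSO stays at or below 0.5%; testing spans 20 uM single-dose and 0.195–50 uM series, with DHT setting the activity baseline.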

Test [3] is described as follows: CCTE_Simmons_MITO_basal_resp_rate: CCTE's HepG2 Seahorse XF Respirometric Screening Assay at Basal Respiratory State, Simmons Lab (AID 2284001). The conditions noted are these: actives raise or lower the signal. The essentials: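 Basal-phase OCR in HepG2 cells, read at 6-min intervals across a 72-min run, with test compound injected at 125 nM–100 uM final (7 points). Fitted both directions against DMSO; three biological replicates per concentration.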

For test [4], the target named is Nucleoli Translocation, AR (gene 367) (UniProt P10275). The test is described as follows: UPITT_HCI_U2OS_AR_TIF2_Nucleoli_Agonist: University of Pittsburgh U2OS Androgen Receptor-Transcriptional Intermediary Factor 2 (AR-TIF2) Agonism High Content Imaging Assay for Nucleoli Translocation (AID 2283998; active = hit-call score of the fitted dose curve at least 0.9, where 1 is the maximum). The essentials:
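Red-tagged human androgen receptor co-expressed with GFP-tagged TIF2 serves as the binding reporter. Primary testing used 20 uM final (0.2% DMSO); follow-up dose response covered 0.195 to 50 uM final (0.5% DMSO).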

Test [5] deals with Ratio of Nucleoli Translocation and Cytoplasm, AR (gene 367) (UniProt P10275). The test is described as follows: UPITT_HCI_U2OS_AR_TIF2_Nucleoli_Cytoplasm_Ratio_Agonist: University of Pittsburgh U2OS Androgen Receptor-Transcriptional Intermediary Factor 2 (AR-TIF2) Agonism High Content Imaging Assay for Ratio of Nucleoli Translocation and Cytoplasm (AID 2284000; active = hit-call score of the fitted dose curve at least 0.9, where 1 is the maximum;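 also: hits raise the red nucleolar to cytoplasm ratio above vehicle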). The essentials: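 Compounds tested at 20 uM final in primary screen (0.2% DMSO) and 0.195-50 uM final in dose-response (0.5% DMSO). Imaging of human U2OS cells bearing RFP-AR and GFP-TIF2; endpoint is nucleoli/cytoplasm red signal ratio, positive direction relative to DMSO.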

Test [6] in a line: CCTE_Harrill_HTTr_Viability_DMEM_6hr: (Pilot) CCTE's 6-hour Cell Viability Assessment for the High-Throughput Transcriptomics (HTTr) Platform, in MCF-7 cells cultured in DMEM + 10% fetal bovine serum, Harrill Lab (AID 2283973). The gist of the method:
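Propidium iodide uptake imaged by high-content analysis after six hours of chemical treatment in an eight-concentration series. Cells: MCF-7 grown in DMEM with 10% fetal bovine serum; DMSO as baseline.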

A short description of test [7]: CCTE_Harrill_HTTr_Viability_DMEM_12hr: (Pilot) CCTE's 12-hour Cell Viability Assessment for the High-Throughput Transcriptomics (HTTr) Platform, in MCF-7 cells cultured in DMEM + 10% fetal bovine serum, Harrill Lab (AID 2283974). The essentials:
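Propidium iodide dye exclusion imaged by high-content microscopy after 12 h chemical exposure (eight concentrations) of MCF-7 cells grown in DMEM plus 10% FBS; values fitted in both directions relative to DMSO.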

Test [8] can be described thus: CCTE_Harrill_HTTr_Viability_DMEM_24hr: (Pilot) CCTE's 24-hour Cell Viability Assessment for the High-Throughput Transcriptomics (HTTr) Platform, in MCF-7 cells cultured in DMEM + 10% fetal bovine serum, Harrill Lab (AID 2283975). The gist of the method: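 Pilot study: propidium iodide dye exclusion, imaged by high content microscopy, after 24 h compound exposure (eight concentrations) in MCF-7 cultured in DMEM + 10% fetal bovine serum; DMSO served as negative control and baseline.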

Test [9] can be described thus: CCTE_Harrill_HTTr_Viability_PRF_DMEM_6hr: (Pilot) CCTE's 6-hour Cell Viability Assessment for the High-Throughput Transcriptomics (HTTr) Platform, in MCF-7 cells cultured phenol red-free DMEM + 10% charcoal-stripped fetal bovine serum, Harrill Lab (AID 2283976). The essentials:
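Membrane integrity by high-content imaging of propidium iodide uptake, six hours after dosing with eight concentrations. Cells: MCF-7 grown in phenol red-free DMEM plus 10% charcoal-stripped serum; DMSO serves as baseline for bidirectional fits.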

Test [10] in a line: CCTE_Harrill_HTTr_Viability_PRF_DMEM_12hr: (Pilot) CCTE's 12-hour Cell Viability Assessment for the High-Throughput Transcriptomics (HTTr) Platform, in MCF-7 cells cultured in phenol red-free DMEM + 10% charcoal-stripped fetal bovine serum, Harrill Lab (AID 2283977). The essentials:
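Membrane integrity was scored via propidium iodide dye exclusion imaging, fitted in both directions relative to DMSO. Compounds ran as eight-point dilutions for 12 hours on MCF-7 grown in phenol red-free DMEM plus 10% charcoal-stripped serum.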

The nature of test [11]: CCTE_Harrill_HTTr_Viability_PRF_DMEM_24hr: (Pilot) CCTE's 24-hour Cell Viability Assessment for the High-Throughput Transcriptomics (HTTr) Platform, in MCF-7 cells cultured in phenol red-free DMEM + 10% charcoal-stripped fetal bovine serum, Harrill Lab (AID 2283980). The gist of the method: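 Propidium iodide exclusion imaged at 24 h after dosing scores viability; cells were MCF-7 grown in phenol red-free DMEM plus 10% charcoal-stripped serum, tested in eight concentrations, fitted in both directions against DMSO.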

The nature of test [12]: CCTE_Harrill_HTTr_Apoptosis_DMEM_6hr: (Pilot) CCTE's 6-hour Apoptosis Assessment for the High-Throughput Transcriptomics (HTTr) Platform, in MCF-7 cells cultured in DMEM + 10% fetal bovine serum, Harrill Lab (AID 2283981). The gist of the method:
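MCF-7 cells grown in DMEM + 10% FBS were exposed for 6 hours to an eight-point dilution series. CellEvent Caspase 3/7 Green signal was imaged; activity fitted bidirectionally against DMSO.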

Test [13] in a line: CCTE_Harrill_HTTr_Apoptosis_DMEM_12hr: (Pilot) CCTE's 12-hour Apoptosis Assessment for the High-Throughput Transcriptomics (HTTr) Platform, in MCF-7 cells cultured in DMEM + 10% fetal bovine serum, Harrill Lab (AID 2283982). The essentials:
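Caspase-3/7 activity was measured by high-content imaging (CellEvent Caspase 3/7 Green) after a 12-hour exposure of MCF-7 cells grown in DMEM with 10% FBS. Eight-point concentration series, fitted bidirectionally against vehicle.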

The nature of test [14]: CCTE_Harrill_HTTr_Apoptosis_DMEM_24hr: (Pilot) CCTE's 24-hour Apoptosis Assessment for the High-Throughput Transcriptomics (HTTr) Platform, in MCF-7 cells cultured in DMEM + 10% fetal bovine serum, Harrill Lab (AID 2283983). The essentials: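 Caspase-3/7 activity read by high-content imaging (CellEvent Green reagent) 24 h after dosing. MCF-7 cells grown in DMEM with 10% FBS received an eight-point concentration series; fits were bidirectional versus DMSO.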

The nature of test [15]: CCTE_Harrill_HTTr_Apoptosis_PRF_DMEM_6hr: (Pilot) CCTE's 6-hour Apoptosis Assessment for the High-Throughput Transcriptomics (HTTr) Platform, in MCF-7 cells cultured phenol red-free DMEM + 10% charcoal-stripped fetal bovine serum, Harrill Lab (AID 2283984). The gist of the method: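 Caspase-3/7 activity (CellEvent Green) read by high-content imaging 6 h after dosing, eight concentrations. Cells: MCF-7, phenol red-free DMEM with 10% charcoal-stripped serum. Curves fit both directions against DMSO.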

Test [16] is described as follows: CCTE_Harrill_HTTr_Apoptosis_PRF_DMEM_24hr: (Pilot) CCTE's 24-hour Apoptosis Assessment for the High-Throughput Transcriptomics (HTTr) Platform, in MCF-7 cells cultured in phenol red-free DMEM + 10% charcoal-stripped fetal bovine serum, Harrill Lab (AID 2283986). The gist of the method:
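Eight concentrations tested for 24 h on MCF-7 grown in charcoal-stripped serum, phenol red-free DMEM. High content imaging of CellEvent Caspase 3/7 Green signal gives apoptosis read-out, fitted both ways relative to DMSO.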

A short description of test [17]: TOX21_TR_RXR_BLA_Agonist_Followup_viability: Viability Assessment in the Tox21 Thyroid Hormone Receptor beta Retinoid X Receptor alpha (RXRa) Agonism Beta-lactamase (BLA) Follow-Up Assay (AID 2283970; active = hit-call score of the fitted dose curve at least 0.9, where 1 is the maximum). The gist of the method:
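Luminescent ATP read (CellTiter-Glo) after 16h exposure of RXRa-UAS-bla HEK293T cells at 37C/5% CO2. Activity normalized to DMSO; signal loss scored as reduced viability.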

The subject of a further test is DIO1 (gene 1733). The test is described as follows: CCTE_GLTED_hDIO1: CCTE's human Deiodinase 1 (DIO1) Inhibition Assay, Great Lakes Toxicology and Ecology Division (GLTED) Lab (AID 2283987; active = hit-call score of the fitted dose curve at least 0.9, where 1 is the maximum;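 also: isolated human DIO1 enzyme in a cell-free setup rather than cells; enzyme activity read as free iodide liberated from substrate via Sandell-Kolthoff colorimetry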). The gist of the method:
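Cell-free hDIO1 assay, triplicate plates. Absorbance of the Sandell-Kolthoff reaction reports enzyme-liberated iodide; iodinated chemicals or nitrite, iron and thiocyanate may interfere.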

Ratio of Nucleoli Translocation and Cytoplasm, AR (gene 367), sequence (P10275 whole entry, looked up): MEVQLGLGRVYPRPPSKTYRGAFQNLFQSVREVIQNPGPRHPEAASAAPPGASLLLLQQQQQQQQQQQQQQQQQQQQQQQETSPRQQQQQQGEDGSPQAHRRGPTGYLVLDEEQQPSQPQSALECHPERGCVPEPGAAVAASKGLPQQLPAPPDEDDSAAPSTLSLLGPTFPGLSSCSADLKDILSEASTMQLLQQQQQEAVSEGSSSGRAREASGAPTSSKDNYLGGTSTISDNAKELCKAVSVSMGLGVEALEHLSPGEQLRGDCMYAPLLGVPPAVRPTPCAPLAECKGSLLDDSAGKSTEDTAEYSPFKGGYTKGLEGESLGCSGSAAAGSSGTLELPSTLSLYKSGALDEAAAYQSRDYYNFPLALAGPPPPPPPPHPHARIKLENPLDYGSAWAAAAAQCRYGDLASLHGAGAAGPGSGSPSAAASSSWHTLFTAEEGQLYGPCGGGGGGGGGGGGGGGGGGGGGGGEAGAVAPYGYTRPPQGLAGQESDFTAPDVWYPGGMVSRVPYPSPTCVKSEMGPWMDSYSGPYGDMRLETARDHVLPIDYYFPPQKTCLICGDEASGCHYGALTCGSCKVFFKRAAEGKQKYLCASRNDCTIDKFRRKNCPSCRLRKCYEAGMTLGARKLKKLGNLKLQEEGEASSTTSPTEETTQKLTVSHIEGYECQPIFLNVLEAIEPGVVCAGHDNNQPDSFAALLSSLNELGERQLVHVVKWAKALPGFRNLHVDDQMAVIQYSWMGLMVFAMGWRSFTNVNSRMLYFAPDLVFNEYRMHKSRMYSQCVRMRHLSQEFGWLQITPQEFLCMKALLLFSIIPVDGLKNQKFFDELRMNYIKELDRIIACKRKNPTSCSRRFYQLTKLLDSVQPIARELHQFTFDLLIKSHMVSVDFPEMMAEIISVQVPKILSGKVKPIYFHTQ
Nucleoli Translocation, AR (gene 367), sequence (P10275 whole entry, looked up): as above

As to `CC(=O)S[C@@H]1CC2=CC(=O)CC[C@]2(C)[C@H]2CC[C@@]3(C)[C@@H](CC[C@@]34CCC(=O)O4)[C@H]12`, the molecule was called inactive in test [1] and in test [2].
As for `CCCCC(CC)COC(=O)c1ccccc1C(=O)O` (stereo unspecified), in test [3], the AC50 (in general, the concentration at which the activity in the assay is half-maximal) was 3.97 µM (active).
In the case of `CCCCOC(=O)[C@@H](C)Oc1ccc(Oc2ccc(C(F)(F)F)cn2)cc1`, in [3], the result was inactive.
Regarding `CCOC(=O)C(C)Oc1ccc(Oc2nc3ccc(Cl)cc3o2)cc1` (stereo unspecified), the call in test [1] and in test [2] was inactive.
As to `CCSC(=O)N(CC(C)C)CC(C)C`, the molecule was called inactive in test [1], in [4], in test [2] and in test [5].
With `N[C@@H](Cc1cc(I)c(Oc2ccc(O)c(I)c2)c(I)c1)C(=O)O`, the result in test [6], in test [7], in test [8], in test [9], in test [10] and in test [11] was inactive. The result in test [12], in [13], in test [14], in [15] and in test [16] was inactive. Further, the AC50 in test [3] is 6.61 µM (active).
Take `CCNc1nc(N)nc(Cl)n1`: in [17], the molecule was called inactive.
Consider `CCCCOC(=O)C(C)Oc1ccc(Oc2ccc(C(F)(F)F)cn2)cc1` (stereo unspecified), for which the outcome in [3] was inactive.
`C=CCOC(Cn1ccnc1)c1ccc(Cl)cc1Cl` (stereo unspecified): the result in [6], in test [7], in test [8], in test [9], in test [10] and in test [11] was inactive. For the same molecule, the outcome in [12], in test [13], in [14], in [15] and in test [16] was inactive. Also, in [3], the AC50 was 24.3 µM (active).
For the molecule `S=C(S)NCCNC(=S)S.[Mn+2].[S-]C([S-])=NCCN=C([S-])[S-].[Zn+2]`, the AC50 with DIO1 (gene 1733) is 29.5 µM (active) and 50 µM (active).
With `Cc1nn(C)c(Oc2ccccc2)c1C=NOCc1ccc(C(=O)OC(C)(C)C)cc1`, the outcome in [6], in test [7], in [8], in test [9], in test [10] and in [11] was inactive. The result in test [12], in test [13], in test [14], in test [15], in [16] and in test [1] was inactive. The outcome in test [4] and in test [2] was inactive. For the same molecule, in test [3], the AC50 is 1.15 µM (active) and 1.55 µM (active).
Consider `c1ccc2[nH]c(-c3cscn3)nc2c1`, for which the result in test [1] and in test [5] was inactive.
Consider `CCCN(CCC)C(=O)SCC`, for which the molecule was called inactive in test [1], in [4] and in test [5].
Consider `COC(=O)CSc1cc(N=c2sc(=O)n3n2CCCC3)c(F)cc1Cl`, for which the molecule was classed as inactive in [1], in test [4], in [2] and in test [5].
For `N#CSCSc1nc2ccccc2s1`, the AC50 in test [1] is 9.92 µM (active); in [4], 13 µM (active); in test [2], 32.4 µM (active); in test [5] it was 12.8 µM (active); in test [3] it was 15.1 µM (active).
